# Bioassay records from PubChem BioAssay.
# A selection: hits, their analogues and other compounds. The true share with any hit is near 7.3%.
# KinaseGlo FLuc – Counterscreen for Luciferase (Kinase-Glo TM) Inhibition. AID 1379, 2008. actives 0.28% (n = 200,000). Potency, µM (top dose mostly 38.3 µM), most hits filed as inhibitors. Kinase-Glo luciferase, ATP luminescence, 8 min; note: nearly all actives have a fitted effect of over 60% in size
#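 Light output from Kinase-Glo luciferase with luciferin and 10 uM ATP in 50 mM imidazole pH 7.2, KCl, MgCl2, Tween 20, BSA; compound pin-delivered, 8-min ambient incubation, then luminescence read.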
# SMN2 splice enh – qHTS Assay for Enhancers of SMN2 Splice Variant Expression. HEK293 SMN2-luciferase splicing reporter, luminescence, 30-36 h. Potency, µM (highest dose often 46.1 µM), hits mostly activators. actives 2.8% (n = 210,000). AID 1458, 2008; note: nearly all actives have a fitted effect of over 55% in size
#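 qHTS luciferase splicing reporter: luminescence rises when SMN2 exon 7 is included in transfected HEK293 cells. Compound exposure lasted 30-36 h at 37C, with 4.5 mM final sodium butyrate as control, followed by a ONE-Glo read.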
# Rab9 promoter act – qHTS Assay for Rab9 Promoter Activators; Huh7 Rab9 promoter-luciferase reporter, luminescence, 24 h; Potency, µM (doses to about 9.22 µM), most hits filed as activators; actives 2.8% (n = 320,000); note: nearly all actives have a fitted effect of over 60% in size
#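 Luminescence read-out: Huh7 cells stably expressing Rab9-luciferase, treated 24 h with compound at 37 °C, then lysed with luciferase reagent for 10 min at ambient before reading.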
# NPC1 prom act – qHTS Assay for NPC1 Promoter Activators; Huh7 NPC1 promoter luciferase reporter, 24 h; actives 2.4% (n = 320,000); Potency, µM (highest dose often 9.22 µM), usual class: activators; note: nearly all actives have a fitted effect of over 60% in size
#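 Cells: Huh7 expressing luciferase under the NPC1 promoter, 1500/well. Seeded 2 h, compound added, incubated 24 h at 37 °C. Luciferase reagent, 10 min ambient, then luminescence.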
# FLuc modulator – qHTS profiling assay for firefly luciferase inhibitor/activator using purifed enzyme and Km concentrations of substrates (counterscreen for miR-21 project); Potency, µM (series often up to 57.5 µM), most hits filed as inhibitors; purified FLuc, Km substrates, luminescence inhibition; Luciferin 4-monooxygenase (Photinus pyralis), P08659; actives 6.9% (n = 360,000); note: nearly all actives have a fitted effect of over 55% in size
# Target sequence (P08659 whole entry, looked up): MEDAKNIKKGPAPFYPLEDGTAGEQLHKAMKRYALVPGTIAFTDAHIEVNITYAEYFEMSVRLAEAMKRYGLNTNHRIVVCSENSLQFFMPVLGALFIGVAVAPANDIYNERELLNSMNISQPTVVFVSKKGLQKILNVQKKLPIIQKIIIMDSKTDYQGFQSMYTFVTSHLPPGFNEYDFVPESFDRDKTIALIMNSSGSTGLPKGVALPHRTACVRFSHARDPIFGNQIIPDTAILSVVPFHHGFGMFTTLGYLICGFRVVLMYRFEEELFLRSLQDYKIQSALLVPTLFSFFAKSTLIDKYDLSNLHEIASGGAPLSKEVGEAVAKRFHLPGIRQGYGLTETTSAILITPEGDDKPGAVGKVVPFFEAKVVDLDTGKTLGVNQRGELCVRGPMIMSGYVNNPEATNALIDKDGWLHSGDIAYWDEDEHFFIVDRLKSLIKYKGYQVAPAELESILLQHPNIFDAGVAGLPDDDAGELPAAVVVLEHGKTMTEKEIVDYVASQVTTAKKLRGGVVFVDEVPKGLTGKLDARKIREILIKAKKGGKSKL
#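 Purified P. pyralis luciferase, 10 nM final, with Km-level 10 uM D-luciferin and 10 uM ATP in 50 mM Tris acetate pH 7.5, 10 mM Mg acetate, 0.01% Tween-20, 0.05% BSA; 6-point qHTS titration about 60 µM downward; luminescence read.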
# Hits are given with their value; – = inactive; ? = inconclusive; · = not tested or not shown; [ ] = another dose, or the depositor's remark. Calls come from the whole dose curve; as a rule, active = well fitted curve in the direction sought with a large enough effect; inconclusive = small, poorly fitted or top-dose-only effect, or another doubt; inactive = no such curve, though single readings can be large; an effect the other way counts as inactive or inconclusive.
SMILES,KinaseGlo FLuc,SMN2 splice enh,Rab9 promoter act,NPC1 prom act,FLuc modulator
Cc1ccc(OCCCn2c(=O)sc3ccccc32)cc1,–,–,–,–,16.9µM
CCc1ccc(CNC(=O)c2ccc(Cn3c(=O)c4cccn4c4cccnc43)cc2)cc1,·,·,·,·,–
O=C(NC(=S)Nc1ccccn1)c1ccc(-c2ccccc2)cc1,·,·,0.28µM,0.11µM,1.5µM
Cc1cccc(CSc2nc3cccnc3n2Cc2ccc(C(=O)NCc3ccco3)cc2)c1,·,·,·,·,19µM
CCc1ccccc1N(CC)C(=O)c1cc2c(s1)-c1ccccc1OC2,·,–,·,·,–
Cc1cccc(Oc2coc3cc(OCC(=O)NC4CCCCC4)ccc3c2=O)c1,·,–,·,·,–
CC(C)(C)c1ccc(C(=O)Nc2ccccc2NC(=O)c2ccco2)cc1,–,–,–,–,19µM
Cc1ccc(S(=O)(=O)c2nnn(CC(=O)Nc3ccccc3C)c2N)cc1,·,–,·,·,–
Cc1nc(Nc2ccc(S(N)(=O)=O)cc2)sc1-c1ccccc1,·,·,–,–,21µM
COc1ccc(CN(C)C(=O)c2cc(-c3ccccc3)nc3ccc(C)cc23)c(OC)c1OC,·,·,?,–,?
CCC(=O)c1ccc(N2CCCC2)c(F)c1,–,–,–,–,17µM
COC(=O)c1ccc(NC(=O)CCc2c(C)nn(-c3ccc(N4CCCCC4)nn3)c2C)cc1,·,·,·,·,9.5µM
O=C(COC(=O)c1ccc(O)cc1)Nc1cc(C(F)(F)F)ccc1Cl,–,–,–,–,–
Cc1cc(C(=O)O)ccc1N/C=C1\CCCC(C)C1=O (centres undefined),–,?,?,?,0.953µM
COc1cc(SC)ccc1C(=O)Nc1ccccc1,–,?,–,–,6.75µM
Cc1ccc(Oc2ccc(Cl)cc2NC(=O)c2cnccn2)cc1,–,–,–,–,–
Cc1nc2c(C(=O)N3CCN(C)CC3)cnn2c(C)c1Cc1ccc(Cl)cc1,–,–,–,–,–
Cc1ccc(C(=O)Nc2ccc3c(c2)OCCO3)c(Cl)c1,·,·,0.089µM,0.089µM,0.43µM
O=C(CCCOc1ccc(Cl)cc1Cl)N1CCN(c2ccccn2)CC1,–,–,–,–,–
O=C1C2C3C=CC(C4CC34)C2C(=O)N1/N=C/c1ccc([N+](=O)[O-])s1 (centres undefined),–,–,?,?,–
CCOc1ccc(CCNC(=O)COC(=O)c2cccc(N(C)C)c2)cc1OCC,·,·,1.6µM,4µM,–
O=C(CCc1ccccc1)N/N=C/c1cccc(O)c1,–,·,–,–,?
O=C(Nc1cc([N+](=O)[O-])ccc1O)c1cccc(NC(=O)c2ccco2)c1,·,·,–,–,?
CC(C)(C)c1ccc(-c2noc(CCC(=O)N3CCOCC3)n2)cc1,–,?,1.8µM,?,2.4µM
Cc1ccc(C(=O)CC2(O)C(=O)N(Cc3ccccc3)c3ccccc32)c(C)c1 (centres undefined),·,–,·,·,19µM
SMILES,KinaseGlo FLuc,SMN2 splice enh,Rab9 promoter act,NPC1 prom act,FLuc modulator
COC(=O)c1c(-c2ccc(OC)cc2)sc2cc3c(cc12)OCO3,·,·,–,?,9.5µM
Cc1ccc2onc(CNC(=O)N(C)Cc3ccccc3)c2c1,·,·,·,·,–
Cc1ccc2oc(-c3ccc(C)c(NC(=O)c4ccc(C(C)(C)C)cc4)c3)nc2c1,·,–,·,·,–
COc1ccccc1C(=O)Nc1nsc(-c2ccccc2)n1,·,·,1.6µM,?,4.3µM
CC(=O)c1cccc(NC(=O)Nc2ccc3c(c2)CCC3)c1,·,·,?,?,2.4µM
Cc1cccc(NC(=O)Nc2cccs2)c1C,·,–,·,·,?
COc1ccc(-n2ncc3c2ncn2nc(-c4ccc(Cl)cc4Cl)nc32)cc1,·,–,·,·,–
NC(=O)N/N=C/c1ccc2cccc(OCc3ccccc3)c2n1,·,·,–,–,19µM
COc1ccc(-c2noc(-c3ccc(Cl)cc3)n2)cc1,–,11µM,?,2.5µM,2.1µM
COc1ccc(/C=C2\SC(N3CCCCC3)=NC2=O)cc1OC,·,·,–,–,11µM
CCc1cccc(CC)c1-n1nnc2c(sc3nc(C)cc(C)c32)c1=O,·,–,·,·,–
CCCCn1c(N)nc2ccccc21,–,–,–,–,–
CC[C@H](C(=O)c1cccs1)C(O)(C(F)(F)F)C(F)(F)F,–[7.66 µM],–[9.22 µM],·,·,·
COC(=O)c1c(NC(=O)c2ccc(C)cc2)csc1C,·,·,–,–,11µM
